# According to PubChem BioAssay (EPA / NIEHS):
# “And” between values parts separate entries of the source, which are not always exact repeats. Identical values can stand only once. Some structures have more than one record in an assay (separate samples or runs), and their calls can disagree. The source made the active and inactive calls. The calls were made as follows: active = hit-call score of the fitted dose curve at least 0.9, where 1 is the maximum; inactive = score below 0.9.
# Test: CCTE_Shafer_MEA_dev_per_network_spike_spike_number_mean: CCTE's Neural Network Formation Assay for Mean Number of Spikes in a Network Spike, Shafer Lab (AID 2284053)
# Description: CCTE_Shafer_MEA_dev assay is conducted using Axion Biosystems 48 well microelectrode array (MEA) plates and Maestro recording system. Each well of the MEA plate contains a grid of 16 microelectrodes embedded in the culture surface. Electrically active cells, such as neurons, can be cultured over the electrodes, and electrical activity in these cells can be recorded extracellularly. The spontaneous firing of neurons is captured from each electrode on a microsecond timescale providing both temporally and spatially precise data. […] The CCTE_Shafer_MEA_dev assay uses primary cultures of rat cortical neurons. Recordings are made on days post-plating 5, 7, 9 and 12. As these cultures mature over time, neural networks develop functional activity and form cohesive networks in which electrical activity can be highly coordinated. CCTE_Shafer_MEA_dev_per_network_spike_spike_number_mean is 1 of 19 assay components of the CCTE_Shafer_MEA_dev assay. It measures the average number of spikes (action potential firings) in a network spike (temporally-clustered group of spikes across multiple electrodes) as the number of spikes that occur within a 0.05 s time window at the peak of a network spike divided by the total number of network spikes during a recording in a microelectrode array (MEA) using Axion Biosystems Maestro 768 channel amplifier with the AxIS adaptive spike detector. To collapse across multiple recordings made on days post-plating 5, 7, 9 and 12, the trapezoidal area-under-the-curve of the component is calculated.Data from the assay component CCTE_Shafer_MEA_dev_per_network_spike_spike_number_mean was analyzed into 1 assay endpoint. This assay endpoint, CCTE_Shafer_MEA_dev_per_network_spike_spike_number_mean, was analyzed in the negative analysis fitting direction relative to DMSO as the negative control and baseline of activity. Using a type of functional reporter, gain or loss-of-signal activity can be used to understand electrical activity.
# On the day prior to culture, each well was coated thoroughly with 150 uL of 0.05% polyethyleneimine (PEI, Sigma Cat P3143) in 50 mM HEPES (Sigma Cat H7523) at a pH of 8. The plate was incubated at 37C for one hour. PEI was rinsed out with 500 uL of sterile water three times. Plates were stored at 4C until the day of culture. This culture was plated at a seeding density of 1.5 x 10^5 cells/well on a 48-well MEA plate, prepared as described above. Cells were administered via a 25 uL media/laminin ([…]; Sigma Cat L2020-1MG) drop directly onto the microelectrode array, as adding the cells with the laminin results in better attachment than pre-coating with laminin. After 2 hours, an additional 475 uL of cortical media was added and the cells returned to the incubator. Exposure starts at day 0 of plating and is continued over twelve days of network development until the experiment is terminated. Cells are fed with fresh medium on DIV 5 and 9, following the recordings on those days. The entire volume of media in the well is exchanged and any vehicle or compound treatment is renewed. Complete details are found in OP-NHEERL/ISTD/SBB/TJS/2015-03-r0 (available on request, email shafer.tim@epa.gov). Measurement of the electrical activity is non-invasive, and recordings can be made from the same plate over multiple different days of the culture. In cortical neurons, this allows for the measurement of extracellular action potentials over the period during which networks form in the MEA plate.
SMILES,AC50,outcome
O=C1C2(Cl)C3(Cl)C4(Cl)C(Cl)(Cl)C5(Cl)C3(Cl)C1(Cl)C5(Cl)C24Cl (configuration not stated),0.341 µM (active),–
CCC(=O)C(CC(C)N(C)C)(c1ccccc1)c1ccccc1 (configuration not stated),3.36 µM (active),–
C=C(C)C(=O)[O][Sn]([CH2]CCC)([CH2]CCC)[CH2]CCC,0.0301 µM (active),–
ClC1(Cl)C2(Cl)C3(Cl)C4(Cl)C(Cl)(Cl)C5(Cl)C3(Cl)C1(Cl)C5(Cl)C24Cl (configuration not stated),2.68 µM (active),–
O=C(O)C(F)(F)C(F)(F)C(F)(F)C(F)(F)C(F)(F)C(F)(F)F,–,inactive
COP(=O)(OC)O/C(=C\Cl)c1cc(Cl)c(Cl)cc1Cl,–,inactive
CC(C)(C)c1cc(O)ccc1O,5.63 µM (active),–
Cn1sc(Cl)cc1=O,3.51 µM (active),–
CC(=O)[O][Hg][c]1ccccc1,0.0238 µM (active),–
O=C(O)C(F)(F)C(F)(F)C(F)(F)C(F)(F)C(F)(F)C(F)(F)C(F)(F)C(F)(F)C(F)(F)C(F)(F)F,–,inactive
CCOP(=S)(OCC)Oc1nc(Cl)c(Cl)cc1Cl,22.1 µM (active) and 23.9 µM (active),inactive
